Vaccinia Venus – inhibitors of vaccinia virus (Venus reporter) | Potency, µM (top dose mostly 36.5 µM), without a hit: at the top dose activity change, negative = inhibition, hits mostly inhibitors | Vaccinia virus Venus reporter expression, fluorescence | AID 720580 | actives 0.46% (n = 330,000); calls by dose curve; tested in A549 cells; note: potency is the fitted concentration of half-maximal effect; nearly all actives have a fitted effect of over 30% in size
HCMV antiviral – inhibitors of human cytomegalovirus. actives 4.5% (n = 410,000). HFF cells, HCMV-luciferase reporter, 72 h; active compounds read low. activity change, negative = inhibition, % at 57.5 µM. AID 1259415; in the data active = activity change below about -60%; inconclusive = no clear call, values can overlap the other calls; inactive = above about -39%
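Steps: HFFs plated, 16 h 37C; compounds added; HCMV-luciferase added to MOI 1 PFU/cell; 72 h 37C; OneGlo reagent, 5 min room temperature; luminescence read, normalized to controls.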
Marburg entry inh – Marburg virus entry inhibition; Marburg virus pseudotyped entry inhibition, cell reporter; Potency, µM (highest dose often 37.8 µM), for the others: at the highest dose activity change, negative = inhibition, hits mostly inhibitors; actives 1.8% (n = 300,000); AID 540276; calls by dose curve; tested in HEK293 cells; note: potency is the fitted concentration of half-maximal effect
VACV mCherry inh – vaccinia inhibition (mCherry reporter) | Vaccinia virus mCherry reporter infection, fluorescence | Potency, µM (highest dose often 36.5 µM), for inactives: at the highest dose activity change, negative = inhibition, most hits filed as inhibitors | actives 0.63% (n = 310,000); calls by dose curve; tested in A549 cells; note: potency is the fitted concentration of half-maximal effect; nearly all actives have a fitted effect of over 35% in size
HCV inh – inhibitors of hepatitis C virus infection | actives 3.4% (n = 340,000) | Huh7.5.1 HCVcc-Cre infection, luciferase reporter, 44 h | Potency, µM (highest dose often 41.8 µM), for the others: top-dose activity change, negative = inhibition, most hits filed as inhibitors; active = well fitted inhibition curve with a large enough effect; inconclusive = small, poorly fitted or top-dose-only effect, or another doubt; inactive = no such curve, though single readings can be large or run the other way; note: potency is the fitted concentration of half-maximal effect
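Infectious HCV cell culture screen: compound-treated cells (1,000/well, pre-plated 4 h) are infected with HCVcc-Cre at roughly 0.5 moi and grown 44 h. Infection is quantified by luciferase signal after 15 min substrate incubation at room temperature.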
Lassa entry inh – blocks Lassa virus binding to or entry into cells; Potency, µM (top dose mostly 37.9 µM), for inactives: at the top dose activity change, negative = inhibition, usual class: inhibitors; Lassa virus pseudotype entry inhibition, cell reporter; actives 1.2% (n = 300,000); calls by dose curve; tested in HEK293 cells; note: potency is the fitted concentration of half-maximal effect; nearly all actives have a fitted effect of over 50% in size
* hit, by the source's call; i = inactive; ? = inconclusive; nt = no result given; [ ] = another dose, or the depositor's remark. Shown are actives, neighbours in structure and some others; about 7.8% of the full set was active somewhere. % is set by controls: 0 for no effect and ±100 for the full control effect.

SMILES	Vaccinia Venus	HCMV antiviral	Marburg entry inh	VACV mCherry inh	HCV inh	Lassa entry inh
Cc1cccc(C(=O)Nc2ccccc2SCC2CSc3nc4ccccc4c(=O)n32)c1 (stereo not drawn)	-15%	-75*	0.89µM*	nt	-13%	6.3µM*
CC1=NOC(=O)/C1=C\c1ccc(-c2cc(Cl)ccc2Cl)o1	0%	-104*	9%	i	?	22%
CCN(CC)C(=O)CSC1=C(C#N)C(c2cccs2)C=C(C)N1 (stereo not drawn)	-10%	-16	7.9µM*	nt	-25%	?
Cc1ccc(NC(=O)CCc2c[nH]c3ccccc23)nc1	-22%	-74*	?	-14%	?	?
Cc1ccc(-c2[nH]ncc2CNCCc2cnn(-c3ccccc3)c2)cc1C	-23%	3	8.9µM*	-29%	?	-4%
Cc1nn(C)cc1C(=O)/C=C/c1ccc([N+](=O)[O-])cc1	-22%	-28	?	-29%	22µM*	?
O=C(CCS(=O)(=O)c1ccccc1)N(CCCN1CCOCC1)c1nc2ccccc2s1	-26%	70	?	-14%	?	?
Cc1cccc(N2CCN(C(=O)C3CCN(S(=O)(=O)c4ccc5c(c4)oc(=O)n5C)CC3)CC2)c1C	-16%	?	?	-24%	nt	0%[46.1 µM]
C[C@@H]1CN([C@H](C)CO)S(=O)(=O)c2ccc(C#Cc3ccccc3)cc2O[C@H]1CN(C)C(=O)Nc1ccc2c(c1)OCO2	-27%	-87*	nt	-10%	nt	nt
COC(=O)c1c(NC(=O)Cc2ccccc2)sc2c1CCN(C(C)C)C2	-23%	-28	nt	?	?	nt
Cc1ccc(-c2nc(CS(=O)CC(=O)NCc3ccc(Cl)cc3)c(C)o2)cc1 (stereo not drawn)	-21%	5	nt	i	11µM*	nt
CN1CCN(C(=O)c2cccc(-c3cc(O)c4ncccc4c3)c2)CC1	nt	-21	nt	nt	nt	nt
CCOCCCNC(=O)c1ccc(-n2c(-c3ccccc3)cc3c2CCCC3)cc1	-20%	-66*	nt	-11%	nt	?
C#CCOCCOCCOCCNc1nc(N2CCN(C(=O)CCCCCCCCCCNC(=O)[C@H]([C@@H](C)CC)n3cc(CCCCN=C(N)N)nn3)CC2)nc(N2CCN(C(=O)CCCCCCCCCCNC(=O)[C@H](CO)n3cc(CCCCCN)nn3)CC2)n1	7.1µM*	nt	nt	?	?	nt
CCOc1cc(C(=O)N(Cc2nc(-c3ccc(C)cc3)no2)C(C)C)cc(OCC)c1OCC	-9%	-83*	-6%[46.1 µM]	-16%	nt	24%[46.1 µM]
COCC(=O)Nc1cc(C(=O)N2CCCC(C(N)=O)C2)cc2nc(-c3ccccc3)n(C)c12 (stereo not drawn)	-6%	nt	nt	-14%	nt	nt
Oc1ccc(C[C@H]2CN([C@@H](Cc3ccccc3)CN3CCCC3CN3C(=S)NC[C@@H]3Cc3ccccc3)C(=S)N2CC2CCCCC2)cc1 (stereo partly drawn)	-10%	?	nt	1%	nt	nt
COc1cc2c(cc1OC)n(Cc1ccc([N+](=O)[O-])cc1)c(=O)n1nc(-c3ccccc3)nc21	-28%	-3	nt	-25%	nt	-28%[46.1 µM]
COC(=O)c1ccc(/C=C2\SC(=S)N(CCCC(=O)NCCCN3CCOCC3)C2=O)cc1	71%	?	?	27%	-6%	nt
COc1ccc2c(c1)[nH]c1c(=O)n(/N=C/C3C(C)C=C(C)CC3C)c(=O)[nH]c12 (stereo not drawn)	-10%	-24	?	i	0%	-1%
Cc1cc(C(=O)CSc2nnc(-c3ccccc3)n2-c2ccccc2)c(C)n1-c1ncn[nH]1	-21%	18	-5%	-24%	-11%	-17%
c1ccc(-c2c[n+]3c(n2-c2ccccc2)CCC3)cc1	nt	-37	nt	nt	?	nt
CC(Cc1cccs1)NC(=S)Nc1ccc(Cl)c(Cl)c1 (stereo not drawn)	-17%	?	-6%	-5%	10%	-10%
CC(C)=CCN1C(=O)[C@]2(O[C@H](COc3ccccc3)CC3=C2CCC3)c2ccccc21	nt	nt	-5%[14.2 µM]	nt	nt	nt
CCOC(=O)C1CCN(C(=O)c2ccc(-n3ccc4ccccc43)s2)CC1	-10%	100	nt	-2%	nt	-4%[46.1 µM]
SMILES	Vaccinia Venus	HCMV antiviral	Marburg entry inh	VACV mCherry inh	HCV inh	Lassa entry inh
Cc1ccc(NC(=O)c2oc3ccccc3c2NC(=O)C2CCCO2)cc1C (stereo not drawn)	3%	-82*	?	-18%	?	?
C=C1Nc2ccccc2C(=O)N1c1ccc(C(=O)N2CCN(C(=O)c3ccco3)CC2)cc1	-8%	nt	nt	-8%	nt	nt
CN(C)CCNC(=O)c1cccc2ccc(-c3ccc(-c4ccccc4)cc3)nc12	13µM*	8	?	?	?	?
COc1ccc(NC(=O)c2csnn2)cc1	2%	61	?	-2%	nt	0%[46.1 µM]
COC(=O)c1cc(CSc2nc3ccc(C)cc3[nH]2)oc1C	?	?	?	nt	?	-24%
O=C(Cc1ccc(Cl)cc1Cl)Nc1cccc(S(=O)(=O)Nc2ccccc2F)c1	-15%	9	?	-20%	-11%	7.3µM*
CCN(CC)CC#CCC(O)(c1ccccc1)c1ccccc1	-15%	-2	?	-2%	?	-28%
CCO[C@@H]1c2c(ccc3ccc(=O)oc23)OC(C)(C)[C@@H]1O	4%	-8	nt	-14%	7%	nt
C=CCNC(=S)N/N=C/c1ccc(C)c([N+](=O)[O-])c1	-24%	?	?	-12%	-26%	?
Cc1ccc(NC(=O)CSC2=C(C#N)C(c3ccc4c(c3)OCO4)CC(=O)N2)cc1C (stereo not drawn)	nt	?	-6%	nt	?	4%
COc1ccc(NC(=O)c2ccc([N+](=O)[O-])s2)c([N+](=O)[O-])c1	nt	-85*	nt	nt	-8%	nt
CC(C)=C1C2CCC1C(C(=O)Nc1sc(C)c(-c3ccc(C(C)C)cc3)c1C(N)=O)C2C(=O)O (stereo not drawn)	?	-22	21µM*	-23%	?	?
CCOC(=O)c1ccccc1NS(=O)(=O)c1ccc(OCC)cc1	nt	-17	?	nt	?	2.6µM*
CC(=O)Oc1cc2c(C(=O)NCCCN3CCOCC3)c(C)oc2c2ccccc12	-17%	18	?	i	11µM*	-2%
Cc1ccc(C(c2ccccc2)c2c(C)[nH]c3ccccc23)s1 (stereo not drawn)	1%	-83*	nt	-8%	nt	4%[46.1 µM]
COC(=O)c1ccc(NC(=O)c2cccc(N3C(=O)C4C5C=CC(C6CC56)C4C3=O)c2)cc1 (stereo not drawn)	-15%	-40	?	-16%	5µM*	?
O=C1CN(C(=O)c2cccc(Br)c2)C(c2ccccc2)c2cc(Cl)ccc2N1 (stereo not drawn)	-6%	-63*	nt	-11%	nt	?
